This assay has as its target Dual specificity protein phosphatase 3 (Homo sapiens) (UniProt P51452). Kind of assay: inhibition of human DUSP3 activity – biochemical, absorbance, uHTS, primary screen (AID 1654).
[1] abbreviates: recombinant VHR phosphatase, pNPP absorbance, at 13.3 µM, stronger effect = higher value.

Usually inhibition stands for the change of the read-out against control, counted positive when it falls.

The structures appear in SMILES notation. About 1,500 (0.52%) of roughly 290,000 compounds were called active. The sample holds actives, similar compounds and a random draw of the others, so the mix is not that of the screen. Cut-off read from the data, not from the text of the source: active = inhibition above about 50%; inactive = the rest.

Chain of Dual specificity protein phosphatase 3 (Homo sapiens) (P51452 whole entry, looked up): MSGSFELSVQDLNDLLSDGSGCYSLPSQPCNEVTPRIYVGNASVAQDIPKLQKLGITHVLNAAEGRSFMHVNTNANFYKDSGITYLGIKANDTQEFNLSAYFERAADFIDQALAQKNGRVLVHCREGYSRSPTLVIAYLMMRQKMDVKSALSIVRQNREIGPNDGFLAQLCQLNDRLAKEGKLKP

`CCOC(=O)c1nc(N)sc1C(=O)OCC`: under setting [1], the inhibition is 50.8% (active).
Regarding `COc1ccc([N+](=O)[O-])cc1N(CC(=O)Nc1ccccc1C(=O)N1CCOCC1)S(C)(=O)=O`, the inhibition under setting [1] was 29.6% (inactive).
With `Cc1ccccc1Nc1c([N+](=O)[O-])ccc2nonc12`, the inhibition under setting [1] is 17.2% (inactive).
`CN(C)S(=O)(=O)N1CCC(Oc2cccc(C(=O)NCCCC3CCCC3)c2)CC1`: the inhibition under setting [1] is -1.9% (inactive).
For the compound `COc1cc(C(=O)NCc2ccncc2)cc(Br)c1OCc1ccccc1`, the inhibition under setting [1] was 50% (active).
Still for that read-out and setting: the figure for `Cc1ccc(C2C3=C(Nc4[nH]n(-c5ccccc5)c(=O)c42)c2ccccc2C3=O)cc1` (stereo not drawn) is 1.7% (inactive); for `Cc1ccc(C)c(S(=O)(=O)Nc2cc(C)on2)c1` it is 16.3% (inactive).
For the compound `CCOC(=O)c1c(S(=O)(=O)Nc2ccc(CN3CCC(C)CC3)cc2)c(C)n(C)c1C`, the inhibition under setting [1] is -22.3% (inactive).
The same measure, in the same setting: under `CCn1c(C(O)c2cc(OC)ccc2OC)nc2ccccc21` (stereo not drawn) stands -40.5% (inactive); under `C=CCN1C(=NC(=O)COc2ccccc2)SC2CS(=O)(=O)CC21` (stereo not drawn), 19% (inactive); under `CN(CC(=O)NCc1ccc(Cl)cc1)S(=O)(=O)c1cccs1`, 21.4% (inactive).
As for `CC(=O)Nc1ccc(S(=O)(=O)N2CCC(C(=O)NC3CC3)CC2)cc1`, the inhibition under setting [1] was 14.9% (inactive).
Consider `CCC(C(=O)NC1CCCC1)N(C(=O)Cn1nnc(-c2ccc(C)o2)n1)c1ccc(OC)c(OC)c1` (stereo not drawn), for which, under setting [1], the inhibition is 13% (inactive).
On the same count and under the same terms, the figure for `Nc1nc(SCC(=O)Nc2ccc(Cl)cc2C(F)(F)F)n[nH]1` is 2.5% (inactive); for `CCN(C(=O)CSc1nnc(-c2ccncc2)o1)c1ccccc1` it is 11% (inactive); for `Cc1cc(C(=O)N2CCN(c3ccccn3)CC2)c(C)o1` it is -2.1% (inactive).
Take `COc1cccc(OC)c1C(=O)Nc1c(C(=O)N2CCN(c3ccccn3)CC2)oc2ccccc12`: the inhibition under setting [1] is 52.1% (active).
The same measure, in the same setting: the figure for `COCC(=O)Nc1c(C(=O)N2CCCC2)oc2ccccc12` is 1% (inactive); for `CCOc1ccc(CN2CCN(Cc3ccc4cc(F)ccc4n3)CC2CCO)cc1` (stereo not drawn) it is 6.4% (inactive).
Turning to `Cc1cccc(C(=O)OCC(=O)Nc2ccc(F)cc2)c1`, under setting [1], the inhibition was 8% (inactive).
Regarding `Cc1cc(C)nc(-n2ncc3c2CC(c2ccc(C(C)C)cc2)CC3=O)n1` (stereo not drawn), the inhibition under setting [1] is 1.9% (inactive).
Consider `NC(=S)Nc1c(Cl)cccc1Cl`, for which, under setting [1], the inhibition was 24.6% (inactive).
On to `CSCCNC(=O)c1ccc2nc(Cc3ccccc3F)oc2c1`, for which the inhibition is, setting by setting: (recombinant VHR phosphatase, pNPP absorbance; at 13.3 µM; stronger effect = higher value) 63.9% (inactive); (recombinant VHR phosphatase, pNPP absorbance; measured here: average of confirmation repeats; at 13.3 µM; stronger effect = higher value) 2.8%.
Turning to `Cc1ccc(NC2CCCN(C(=O)CCc3cn[nH]c3)C2)cc1C` (stereo not drawn), the inhibition under setting [1] was -2.7% (inactive).
As for `CCOc1cc(/C=N/O)ccc1OCc1ccccc1F`, under setting [1], the inhibition is -4.1% (inactive).
Consider `CCOc1cc(/C=N/NC(=O)OC)ccc1OCCSc1ccc(Cl)cc1`, for which the inhibition under setting [1] is -3.8% (inactive).
`CC(=O)c1nn(-c2cccc(C(F)(F)F)c2)c(=O)[nH]c1=O`: the inhibition under setting [1] was -9.5% (inactive).
For `CN(CCO)c1ccc(/C=N/Nc2nncc3ccccc23)cc1`, the inhibition under setting [1] is 18.2% (inactive).
Turning to `O=C(Nc1ccc(OCC(=O)N2CCOCC2)cc1)c1cc(F)c(F)cc1Cl`, the inhibition under setting [1] was 25.5% (inactive).
Same read-out and setting: the figure for `O=C1COc2ccc(S(=O)(=O)Nc3ccc(OC(F)(F)F)cc3)cc2N1` is -1.9% (inactive); for `Cc1ccc(C)c(SCc2nc3sc(C(=O)O)c(C)c3c(=O)[nH]2)c1` it is 7.2% (inactive).
With `COc1ccccc1NC(=O)CSc1nc2sc3c(c2c(=O)n1-c1ccccc1)CCN(C)C3`, the inhibition under setting [1] was 9.1% (inactive).
Consider `Cc1ccc(-c2nc(SCC(=O)Nc3ccccc3OC(F)F)c3c(C)c(C(=O)O)sc3n2)cc1`, for which the inhibition under setting [1] is 113% (active).
Regarding `CCC(CC)C(=O)N1CCN(c2cccc(C)c2C)CC1`, under setting [1], the inhibition is -4.1% (inactive).
With `O=S(=O)(NC1CCCCC1N1CCC(O)CC1)c1ccc(Cl)cc1` (stereo not drawn), the inhibition under setting [1] is 17.2% (inactive).
Regarding `CCOC(=O)CCc1c(C)c2ccc(OCc3nn[nH]n3)c(C)c2oc1=O`, the inhibition under setting [1] was -7.7% (inactive).
For `Cc1cc(/C=C2\SC(=O)N(C)C2=O)c(C)n1-c1cccc(C(=O)O)c1`, the inhibition under setting [1] is 15.5% (inactive).
Same read-out and setting: the figure for `O=C(/C=C/Nc1ccc(S(=O)(=O)Nc2cnc3ccccc3n2)cc1)c1cccnc1` is 16.5% (inactive); for `CCOc1c(Br)cc(/C=C2\C(=O)N(CCC#N)N=C2C)cc1OC` it is 0.9% (inactive).
In the case of `Cc1ccc(NC(=S)N(Cc2ccco2)C(C)c2cccs2)cc1` (stereo not drawn), the inhibition under setting [1] was 20.7% (inactive).
In the case of `COc1ccc(S(=O)(=O)N(CC(=O)NCc2ccco2)c2ccc(F)cc2)cc1`, the inhibition under setting [1] is -4.2% (inactive).
On to `O=C1Nc2cc(C(=O)N3CCN(c4ccc(F)cc4)CC3)ccc2NC1CSCc1cccc(F)c1` (stereo not drawn), for which the inhibition under setting [1] was -24.2% (inactive).
On to `NNC(=O)c1nnn(-c2nonc2N)c1CN1CCCC1`, for which, under setting [1], the inhibition is 52.8% (active).
Regarding `COC1=C(N2CCOCC2)C(=O)c2ccccc2C1=O`, the inhibition under setting [1] was 57.3% (active).
On the same count and under the same terms, the figure for `Cc1cc(C)c(C#N)c(Nc2cccc(Br)c2)n1` is 0.3% (inactive); for `CCOc1ccc(N(CC(=O)NCc2ccc(OC)cc2)S(=O)(=O)c2c(C)noc2C)cc1` it is 30.2% (inactive).
Turning to `Clc1ccc(Nc2ncnc3c2nnn3Cc2ccccc2)cc1`, the inhibition under setting [1] was 16.3% (inactive).

The values are drawn from PubChem BioAssay AID1654 (Sanford-Burnham Center for Chemical Genomics, 2009).
